These results are taken from PubChem BioAssay.

Assay [1] in a line: P. berghei load reduction in hepatocytes – cell-based, HepG2, luciferase luminescence, HepG2 viability, primary screen (AID 624349; in the data active = parasite load remaining mostly below about 12%, no sharp cut-off; inactive = mostly above about 10%;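 note: 100% = mean of DMSO negative control wells on the same plate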). Particulars: P. berghei liver stage in HepG2, luciferase luminescence, concentration not given here; parasite load remaining: stronger effect = lower value; viability: measured here: HepG2 viability without parasites.
A short description of assay [2]: signal quenchers or enhancers, Cy5 substrate/SSB – biochemical, NIH Clinical Collection, E. coli SSB, artefact control for HCV NS3 helicase inhibitor project (AID 743268; call rule not given here). Particulars: Cy5-oligo bound E. coli SSB, fluorescence interference.
Assay [3] deals with Hepatitis C virus NS3 helicase. Description: blockers of NS3h binding to DNA – biochemical, fluorescence polarization, NIH Clinical Collection, primary screen (AID 743270; call rule not given here). As to conditions: NS3 helicase binding to Cy5-dT15 DNA, stronger effect = higher value, concentration not given here. (In fluorescence polarisation assays a small probe gives low polarisation when free and higher when bound to something large.)

Assay [4] concerns the target Single-stranded DNA-binding protein (Escherichia coli (strain K12)) (UniProt P0AGE0). Put plainly: SSB-ssDNA binding inhibitors – biochemical, fluorescence polarization, NIH Clinical Collection, counter-screen for HCV NS3 helicase inhibitor project (AID 743271; in the data active = inhibition above about 28%). As to conditions: E. coli SSB-DNA binding, stronger effect = higher value, concentration not given here.
Assay [5] can be described thus: compounds distorting NS3 helicase fluorescence signal – biochemical, NIH Clinical Collection, artefact control for HCV NS3 helicase inhibitor project (AID 743272; call rule not given here;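 note: HCV NS3 helicase with a Cy5 labelled single stranded DNA probe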). Particulars: fluorescence interference counterscreen, HCV NS3 helicase assay; stronger effect = lower value.
For assay [6], the system named is Neuropilin-2 / VEGF-C interaction (human). Description: small molecules blocking Neuropilin-2/VEGF-C interaction – biochemical, microplate binding format, z-score (AID 743281; call rule not given here). Particulars: microplate NRP2/VEGF-C binding assay; stronger effect = lower value.
The nature of assay [7]: modulation of C. elegans fzo-1 (AID 1259413; call rule not given here;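 note: fzo-1 mutant C. elegans worms in liquid wells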). As to conditions: C. elegans fzo-1 modulator screen, mean read-out; stronger effect = higher value.
A further assay has as its system F380Y. Description: BK channel mutant inhibitors and activators – cell-based, U2OS BacMam, thallium flux, beta subunits, selectivity assay, profiling panel (AID 1259406).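 Note: initial slope of Thallos dye fluorescence rise after thallium is added; log ratio against the mean of 0.3% DMSO vehicle wells on the same plate.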 As to conditions: U2OS BacMam BK variants, at 30 µM.
The next assay relates to F380Y/beta1. Described as above. Particulars: U2OS BacMam BK variants, at 30 µM.
The next assay deals with F380Y/beta2Delta. The description is as above. Particulars: U2OS BacMam BK variants, at 30 µM.
A further assay relates to F380Y/beta4. Described as above. As to conditions: U2OS BacMam BK variants, at 30 µM.
The target in assay [8] is Calcium-activated potassium channel subunit alpha-1 (Homo sapiens) + Leucine-rich repeat-containing protein 26 (Homo sapiens) (UniProt Q12791+Q2I0M4). The assay is described as above. As to conditions: U2OS BacMam BK variants, F380Y/Slo1WT/gamma1, at 30 µM.
Chain of Calcium-activated potassium channel subunit alpha-1 (Homo sapiens) + Leucine-rich repeat-containing protein 26 (Homo sapiens) (Q2I0M4 whole entry, looked up, one chain of several): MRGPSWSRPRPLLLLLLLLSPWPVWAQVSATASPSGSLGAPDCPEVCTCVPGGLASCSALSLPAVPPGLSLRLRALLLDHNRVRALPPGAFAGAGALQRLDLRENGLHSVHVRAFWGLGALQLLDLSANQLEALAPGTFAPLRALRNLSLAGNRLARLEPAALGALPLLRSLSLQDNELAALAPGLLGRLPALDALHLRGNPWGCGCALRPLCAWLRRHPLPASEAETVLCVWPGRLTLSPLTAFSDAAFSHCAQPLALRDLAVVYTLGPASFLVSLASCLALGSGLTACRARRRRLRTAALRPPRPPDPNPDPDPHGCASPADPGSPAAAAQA
In the next assay the test system is R275C. The assay is described as above. As to conditions: U2OS BacMam BK variants, at 30 µM.
The test system of another assay is R275C/beta1. Described as above. Particulars: U2OS BacMam BK variants, at 30 µM.
Another assay has as its system R275C/beta2Delta. Described as above. As to conditions: U2OS BacMam BK variants, at 30 µM.
A further assay has as its system R275C/beta4. Described as above. As to conditions: U2OS BacMam BK variants, at 30 µM.
The test system of a further assay is R275C/Slo1WT/beta2. The assay is described as above. As to conditions: U2OS BacMam BK variants, at 30 µM.
Assay [9] in a line: viability loss with induced miR-34 in A549 – imaging, A549 dox-inducible miR-34, nuclei and caspase counts, primary screen (AID 1347080;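 active = compounds whose cell count with miR-34 switched on is under 0.7 times the count with it off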). Particulars: A549 miR-34 inducible, Hoechst nuclei count, 48 h.
Assay [10] is described as follows: MELAS cybrid and Rieske KO viability enhancers – cell-based, MELAS cybrids, Rieske KO mouse fibroblasts, CellTiter-Glo, primary screen (AID 1508586;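 active = mean z-score across replicates of 1.96 or higher in either the MELAS or the Rieske mutant cell line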;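 note: z relative to plate mean and SD of compound and empty wells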). As to conditions: low glucose.
The nature of assay [11]: galactose survival enhancers in mitochondrial complex I cybrids – cell-based, galactose medium, ATP luminescence, primary screen (AID 1645843;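 active = z-score of at least 1.8 in each of two replicates, scored against plate mean and spread of sample wells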;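 note: positive z means more ATP and so rescue of galactose-driven cybrid death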). Particulars: complex I mutant cybrid cells, 72 h, stronger effect = higher value.
The mark [12] stands for this setting: stronger effect = lower value, cell number ratio, induced over uninduced.
Setting [13] is: measured here: relative caspase fold change +Dox/-Dox.
The mark [14] stands for this setting: measured here: total cells with miR-34 induction, stronger effect = lower value.
The mark [15] stands for this setting: measured here: total cells without miR-34 induction.
[16] abbreviates: MELAS cybrid survival, CellTiter-Glo 48 h, stronger effect = higher value.
The mark [17] stands for this setting: Rieske KO mouse fibroblast survival, CellTiter-Glo 72 h.

SMILES strings stand for the structures. Where “and” joins values, the source holds several entries; their conditions need not be identical. Equal values may be shown once. Calls of active or inactive are those of the source.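 Rule for the calls, unless noted: active = thallium flux through the channel raised or lowered by more than 3 SD from vehicle-only wells, actives on both sides; inactive = the rest.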

Take `O=C1c2c(O)cc(O)cc2O[C@H](c2ccc(O)c(O)c2)[C@H]1O`: the parasite load remaining in assay [1] is 112% (inactive). In addition, in [1], the viability (commonly a read-out of living cells in per cent, often relative to untreated cells) is 91%. For the same compound, the fluorescence ratio in assay [2] and in assay [5] was 0.99 (inactive) throughout. Moreover, the inhibition (commonly the relative decrease from the control value, in per cent) was 1.19% (inactive) in assay [3] and -1.64% (inactive) in [4]. Moreover, the z-score in [6] is -0.839 (inactive). Further, in assay [7], the mean signal is 241 (inactive). Also, the log fold change Tl+ flux with F380Y was 0.0483 (inactive); with F380Y/beta1, -0.0233 (inactive); with F380Y/beta2Delta, 0.00163 (inactive); in the assay on F380Y/beta4, 0.00589 (inactive); in assay [8] it was 0.0266 (inactive); in the assay with R275C, -0.0716 (inactive). Further, the log fold change Tl+ flux in the assay on R275C/beta1 was -0.00477 (inactive); in the assay with R275C/beta2Delta it was 0.0423 (inactive); with R275C/beta4, 0.0387 (inactive); in the assay with R275C/Slo1WT/beta2 it was -0.0121 (inactive).
As to `CN1[C@@H]2CC[C@H]1CC(OC(=O)C(CO)c1ccccc1)C2` (some centres undefined), the parasite load remaining in assay [1] is 41.5% (inactive) and 46.2% (inactive). Moreover, the viability in assay [1] is 87.1% and 116%. Also, the mean signal in [7] is 274 (inactive). The fold change in assay [9] (setting [12]) is 0.947 (inactive) and 0.887 (inactive) and 0.871 (inactive); in assay [9] (setting [13]), 2.84 and 0.579 and 1.47. Besides, the cell count in assay [9] (setting [14]) is 10500 and 7790 and 9390; in assay [9] (setting [15]), 11100 and 8790 and 10800. Moreover, the z-score in [10] (setting [16]) was -0.283 (inactive) and 0.13 (inactive); in assay [10] (setting [17]), 0.502 and 0.307; in [11], 0.56 (inactive) and 0.265 (inactive). The log fold change Tl+ flux with F380Y is 0.0269 (inactive); with F380Y/beta1, -0.0245 (inactive); in the assay on F380Y/beta2Delta, 0.00535 (inactive); in the assay with F380Y/beta4, 0.0216 (inactive); in assay [8], 0.00679 (inactive); with R275C it was -0.0152 (inactive). For the same compound, the log fold change Tl+ flux with R275C/beta1 was -0.00104 (inactive); with R275C/beta2Delta it was 0.0208 (inactive); in the assay on R275C/beta4, -0.00928 (inactive); in the assay on R275C/Slo1WT/beta2, 0.0472 (inactive).
`CCC(=C(c1ccccc1)c1ccc(OCCN(C)C)cc1)c1ccccc1`: in assay [1], the parasite load remaining is -1.78% (inactive). The viability in [1] is 31.4%. The fluorescence ratio in assay [2] was 1.01 (inactive); in assay [5] it was 0.9 (inactive). Besides, the values for the inhibition in assay [3] and in [4] were 0.45% (inactive) and 7.15% (inactive), respectively. Also, the fold change in [9] (setting [12]) is 0.958 (inactive) and 0.928 (inactive); in [9] (setting [13]) it was 2.28 and 0.707. In addition, the cell count is 4730 and 2790 in assay [9] (setting [14]); 4930 and 3010 in assay [9] (setting [15]). Also, the values for the z-score in assay [10] (setting [16]), in assay [10] (setting [17]) and in assay [11] were 5.74 (active), 11.9 and -0.495 (inactive), respectively. For the same compound, the log fold change Tl+ flux is -0.00968 (inactive) with F380Y; -0.0043 (inactive) in the assay with F380Y/beta1; -0.0174 (inactive) in the assay with F380Y/beta2Delta; -0.00798 (inactive) in the assay on F380Y/beta4; -0.0114 (inactive) in [8]; -0.00676 (inactive) in the assay on R275C. Moreover, the log fold change Tl+ flux with R275C/beta1 is -0.0153 (inactive); in the assay on R275C/beta2Delta, -0.0428 (inactive); in the assay on R275C/beta4, 0.00537 (inactive); with R275C/Slo1WT/beta2 it was 0.0353 (inactive).
On to `O=c1c(O[C@@H]2O[C@H](CO)[C@@H](O)[C@H](O)[C@H]2O)c(-c2ccc(O)c(O)c2)oc2cc(O)cc(O)c12`, for which the parasite load remaining in [1] is 52.7% (inactive). Further, in assay [1], the viability amounted to 69.6%. Also, the fluorescence ratio in assay [2] was 0.86 (inactive); in [5], 0.99 (inactive). The inhibition in assay [3] was 2.77% (inactive); in [4] it was 12.2% (inactive). In addition, the z-score in [6] is -0.152 (inactive). In addition, the mean signal in assay [7] is 249 (inactive). In addition, the log fold change Tl+ flux in the assay on F380Y was -0.0619 (inactive); in the assay on F380Y/beta1, 0.0645 (inactive); in the assay with F380Y/beta2Delta it was -0.0137 (inactive); with F380Y/beta4 it was -0.0759 (inactive); in assay [8], 0.0381 (inactive); in the assay with R275C it was 0.0103 (inactive). In addition, the log fold change Tl+ flux was 0.0316 (inactive) in the assay on R275C/beta1, 0.0226 (inactive) with R275C/beta2Delta, 0.0307 (inactive) in the assay with R275C/beta4 and -0.0065 (inactive) in the assay on R275C/Slo1WT/beta2.
